Rows were chosen to be rich in hits. Some 2.6% of all compounds tested hit in one or more screens of this group.
HIF-2a inh – inhibitors of HIF-2a; 786-0 RCC cells HIF-2a reporter, luciferase luminescence, overnight; inhibition, % at 18.8 µM; 360,000 tested, 0.72% active; AID 624352;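 active means inhibition of the luminescence signal of 40% or more relative to plate controls, in a single-dose primary screen at 18.75 µM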
Peg3 prom inh-1 – Peg3 promoter activity inhibition; 360,000 tested, 1.7% active; HeLa PEG-Prom luciferase reporter, luminescence, overnight; inhibition, % at 20 µM;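 active means inhibition of at least 50% at 20 µM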
KKLEB cytotox – CF airway cell cytotoxicity counter-screen; KKLEB CF airway cells viability, ATPlite luminescence, overnight; hits give low values; cells stimulated with P. aeruginosa culture filtrate; activity change (cytotoxicity), % at 5 µM; 360,000 tested, 0.36% active; AID 602141;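 active means corrected activity change at or below -50% at 5 µM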
CF NFkB block – inhibitors of cystic fibrosis induced NF-kB. KKLEB NF-kB-GFP reporter, PAF-induced, GFP fluorescence overnight. inhibition, % at 5 µM. 360,000 tested, 0.86% active;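 active means at least 50% inhibition at 5 µM, scaled per plate between neutral and stimulator controls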;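 further: PAF is a Pseudomonas aeruginosa culture filtrate used as stimulus; plate controls were PAF-stimulated DMSO wells for no effect and unstimulated DMSO wells for full effect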
Shn3 inh set2 – reduces Shn3 3'UTR luciferase signal in osteoblasts. Clone20 osteoblast Shn3 3'UTR firefly luciferase, 24 h. inhibition, % at 12.5 µM. 360,000 tested, 0.52% active;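 active means mean inhibition of at least 75% with every replicate also reaching 75%; inconclusive means mean inhibition at least 75% but some replicate below; inactive means mean inhibition below 75%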;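 further: 0% = median of neutral control wells and 100% = pilot-screen positive control compound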
Peg3 prom inh-2 – Peg3 promoter inhibition confirmation; shares compounds with Peg3 prom inh-1; 1,300 tested, 84% active; inhibition, % at 20 µM; HeLa PEG-Prom luciferase reporter, luminescence, overnight; AID 602417;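 active means at 20 µM dose, 40% or more inhibition averaged across four replicates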
* marks the source's active call; other numbers are inactive results; ? = inconclusive; . = no result given; ! = not active in a repeat.

SMILES	HIF-2a inh	Peg3 prom inh-1	KKLEB cytotox	CF NFkB block	Shn3 inh set2	Peg3 prom inh-2
O=S(=O)(/N=C(/Sc1ccccc1)c1ccccc1)c1ccccc1	22	60*	-5	-6	-36	75*
CCOC(=O)c1c(NC(=O)CSc2nnnn2-c2ccccc2OCC)sc2c1CC(C)(C)NC2(C)C	2	79*	-7	22	8	86*
O=S1(=O)NC(=NCCc2ccccn2)c2ccccc21	-3	-12	-9	5	0	.
CNCC[C@@H](Oc1ccc(C(F)(F)F)cc1)c1ccccc1	-12	74*	-21	14	3	69*
CN1CCN(C(c2ccc(Cl)cc2)c2cc(Cl)c3cccnc3c2O)CC1 (stereo unspecified)	50*	65*	-42	38	77	.
CCCC1(c2ccccc2)NC(=O)N(C/C=C/Cl)C1=O (stereo unspecified)	15	17	-1	-19	20	.
CC(C)c1ccccc1OCCCCCN1CCOCC1	6	5	-10	4	4	.
COc1cccc(CN2CCNC(=O)C2CC(=O)NCCN2CCCCC2=O)c1 (stereo unspecified)	8	-18	-7	-10	-9	.
COc1ccc(/C=N/NC(=O)c2cccc(NC(=O)c3ccccc3Cl)c2)c(OC)c1	-34	-8	6	2	-13	.
CCCCNC(=O)C1(C)CCN1Cc1cccc2c(OC)cc(C(=O)OCC)cc12 (stereo unspecified)	14	57*	-9	31	44	37
Cc1cc(-n2c(SCC(=O)Nc3ccc(F)c(F)c3)nc3n[nH]c(C)c3c2=N)ccc1Cl	7	84*	-7	7	52	59*
COc1ccc(NC(=O)Nc2nnc(CC(=O)Nc3ccccc3)s2)cc1	1	-5	0	15	1	.
CN(CC(=O)Nc1ccccc1Br)C(=O)CCSc1ccc(F)cc1	-2	0	20	-38	11	.
CCOC(=O)C1(Cc2ccc(OC)cc2)CCN(C(=O)c2cncs2)CC1	-57	-54	-6	24	-1	.
Cc1ccc(C(=O)Cn2c(=N)n(CCN3CCOCC3)c3ccccc32)cc1	-62	-23	3	-4	-8	.
CC1CCCCN1C(=O)c1cc(S(=O)(=O)N2CCOCC2)ccc1Cl (stereo unspecified)	4	-6	13	13	12	.
COc1cc2c(C)nc3c(c(C)nn3-c3ccccc3)c2cc1OC	14	-7	-5	-55	4	.
Cc1nn(-c2ccc([N+](=O)[O-])cc2)c2c1C(c1cccc(Br)c1)N1C(=N2)C(=O)Nc2ccccc21 (stereo unspecified)	16	43	-8	-25	15	.
CCCn1nc(C(=O)Nc2nc(-c3ccccn3)cs2)c2ccccc2c1=O	-6	70*	1	-20	60	62*
Cc1c(CCOC(=O)C23CC4CC(CC(C)(C4)C2)C3)sc[n+]1CC(=O)c1ccccc1	15	54*	-14	4	14	91*
Nc1nonc1-n1nnc(C(=O)N/N=C/c2cc(Br)ccc2O)c1CNc1ccccc1	3	56*	-32	26	59	72*
COc1ccccc1CNCC(O)Cn1c2ccccc2c2ccccc21 (stereo unspecified)	23	111*	-18	25	28	97*
COC(=O)CCCNC(=O)c1ccccn1	6	5	3	-18	5	.
OC(CNCC1CCCO1)COc1ccc(OCC(O)CNCC2CCCO2)cc1 (stereo unspecified)	14	-1	3	3	2	.
CC(C)C[C@H]1CN=C(N(C)C)N1CC(C)C	12	-17	21	-12	19	.
SMILES	HIF-2a inh	Peg3 prom inh-1	KKLEB cytotox	CF NFkB block	Shn3 inh set2	Peg3 prom inh-2
COCCCNC(=O)CCCn1c(=O)c2ccccc2n(Cc2cccc([N+](=O)[O-])c2)c1=O	2	16	1	-7	10	.
Cc1ccc2cc3c(N)c4c(C)ccc(C)c4nc3nc2c1	-14	103*	-12	-82	80	97*
CCCc1cc2c(=O)c(-c3nc4ccccc4s3)c(COCC(=O)O)oc2cc1O	-176	-195	7	1	-76	.
CCOC(=O)[C@]12CCC=C1N(CCC1=CCCCC1)C(=O)[C@H](CC(=O)N1CCSCC1)C2	-15	.	.	.	.	.
CCOC(=O)c1cc2c(=O)n3ccccc3nc2n(C(C)C)c1=NC(=O)c1c(-c2c(F)cccc2Cl)noc1C	20	64*	-3	-20	21	43*
COc1ccc(C(=O)Nc2cccc(C(=O)N/N=C/c3ccc(OC)cc3OC)c2)cc1	58*	74*	7	-10	10	77*
O=C(c1c[nH]c2ccccc2c1=O)N1CCCCCC1	4	6	22	-5	3	.
Cc1ccc(NC(=O)c2cc3ccccc3o2)cc1S(=O)(=O)N(C)C	-298	-180	-35	1	-9	.
COc1ccc(OC)c(N=c2ssnc2Cl)c1	1	13	-3	-4	-17	.
COc1ccc(S(=O)(=O)Nc2ccccc2C(=O)Nc2nc(-c3ccc(F)cc3)cs2)cc1OC	-16	32	-41	52*	-1	.
O=C(NC1CCCCC1)Sc1ccc(Cl)cc1	16	66*	1	14	12	66*
CC1=NN(c2ccccc2)C(=O)/C1=C/C=C/c1ccccc1	68*	113*	11	40	?	22
Cc1ccc(S(=O)(=O)N2CCN(c3ncnc4sccc34)CC2)cc1	19	26	-16	-2	87*	.
Cc1csc2nc(COC(=O)c3ccc(Cl)c([N+](=O)[O-])c3)cc(=O)n12	5	59*	-11	26	4	-1
Cc1[nH]c2ccccc2c1/C=N/Nc1nc(Nc2ccccc2)nc(N2CCOCC2)n1	-124	-12	-32	19	22	.
CCOC(=O)c1c2ccc(OCC(=O)NN)cc2n2ccccc12	15	15	7	-25	8	.
COc1ccccc1N1CCN(C(=O)C(Sc2ccccc2)c2ccccc2)CC1 (stereo unspecified)	24	52*	14	2	9	41*
Cc1cc(C)n2nc(SCC(=O)N3CCN(c4ccccc4)CC3)nc2n1	5	15	12	-15	3	.
CC(C)CCCCCCCCCCCCC(=O)NCC(=O)NC1C(O)C(O)C(Nc2ncnc3nc[nH]c23)OC1C(O)CO (stereo unspecified)	69*	100*	-34	90*	97*	99*
O=C(Nc1nc(-c2ccc3ccccc3c2)cs1)c1ccc(N2C(=O)CCC2=O)cc1	-9	56*	-12	18	16	17

Bioassay records as filed in PubChem.
